# From PubChem
# An excerpt weighted towards active compounds, which were near 1.3% of everything screened.
# PME-1 primary – blocks human protein phosphatase methylesterase 1 | Q9Y570 | inhibition, % at 5.9 µM | 320,000 compounds, 0.53% hits | recombinant PME-1, FP-Rh probe fluorescence polarization;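 active means inhibition above the campaign mean of all compounds plus 3 SD, cut at about 26% in these data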;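 further: competitive labeling of PME-1 active site by serine hydrolase directed probe; 0% = PME-1 with DMSO and 100% = wells lacking PME-1 enzyme; inhibitors block probe labeling so polarization falls and inhibition rises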
# Target sequence (Q9Y570 whole entry, looked up): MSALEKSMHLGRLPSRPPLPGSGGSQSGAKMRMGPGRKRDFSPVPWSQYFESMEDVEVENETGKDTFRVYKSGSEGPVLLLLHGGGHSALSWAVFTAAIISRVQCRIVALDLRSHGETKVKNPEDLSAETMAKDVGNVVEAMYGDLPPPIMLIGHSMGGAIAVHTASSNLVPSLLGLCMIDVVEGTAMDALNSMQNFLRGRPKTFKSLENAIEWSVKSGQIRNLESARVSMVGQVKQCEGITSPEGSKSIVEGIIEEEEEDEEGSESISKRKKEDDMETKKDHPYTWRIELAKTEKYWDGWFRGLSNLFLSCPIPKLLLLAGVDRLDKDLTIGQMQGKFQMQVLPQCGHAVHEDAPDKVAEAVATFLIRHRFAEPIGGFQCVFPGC
# LYPLA1 inh – counter-screen for PME1 inhibitors: inhibitors of human LYPLA1 | O75608 | 320,000 compounds, 0.16% hits | inhibition, % at 5.9 µM | recombinant LYPLA1, FP-Rh probe fluorescence polarization;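 active means inhibition above the mean of all tested compounds plus 3 SD, set per campaign, cut at about 14% in these data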;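 further: inhibitors block serine hydrolase probe labeling of LYPLA1 so polarization falls; 0% = enzyme with DMSO and 100% = wells lacking LYPLA1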
# Fam108B inh – counter-screen for RBBP9 inhibitors: inhibitors of mouse Fam108B. recombinant Fam108B, FP-Rh probe fluorescence polarization. inhibition, % at 9.51 µM. 300,000 compounds, 0.33% hits. AID 1947;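 active means inhibition above the screen mean inhibition plus 3 SD, computed separately per campaign, cut at about 18% in these data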;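 further: inhibitors lower polarization as less probe binds the enzyme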
# LYPLA2 inh – LYPLA2 (human) inhibition in PME1 counter-screen; O95372; recombinant LYPLA2, FP-Rh probe fluorescence polarization; inhibition, % at 5.9 µM; 320,000 compounds, 0.38% hits; AID 2177;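 active means inhibition above the screen-wide mean plus 3 SD, limit set per campaign, cut at about 26% in these data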;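 further: 0% = LYPLA2 with DMSO and 100% = wells lacking LYPLA2 enzyme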
# Target sequence (O95372 whole entry, looked up): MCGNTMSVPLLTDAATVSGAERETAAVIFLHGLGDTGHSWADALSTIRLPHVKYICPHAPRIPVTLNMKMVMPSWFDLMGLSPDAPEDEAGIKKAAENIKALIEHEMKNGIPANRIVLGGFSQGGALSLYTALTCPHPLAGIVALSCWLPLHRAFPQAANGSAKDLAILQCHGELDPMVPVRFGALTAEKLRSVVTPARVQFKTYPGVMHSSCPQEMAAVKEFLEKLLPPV
# PREPL inh – human PREPL enzyme inhibition | Q4J6C6 | recombinant PREPL, fluorescence polarization activity-based probe | inhibition, % at 5.96 µM | 320,000 compounds, 0.68% hits;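 further: 0% = enzyme with DMSO and 100% = wells lacking enzyme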
# PREPL confirm – confirmation of human PREPL enzyme inhibitors; shares compounds with PREPL inh; recombinant PREPL, fluorescence polarization activity probe; inhibition, % at 5.96 µM; 2,000 compounds, 67% hits;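 further: 0% = protein with DMSO and 100% = wells lacking protein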
# * hit, by the source's call; / = no result given. Unless noted, no stated cut-off is given here; in the data, active means inhibition above about 43%; inactive means the rest.
SMILES,PME-1 primary,LYPLA1 inh,Fam108B inh,LYPLA2 inh,PREPL inh,PREPL confirm
O=[N+]([O-])c1ccc(N2CCN(c3cccc(Cl)c3)CC2)cn1,5.0,-2.0,1.3,-2.5,47.1*,37.9
O=C(C1=C[C@H](c2ccc3c(c2)OCO3)C[C@H](OCCCCO)O1)N1CCN(Cc2ccccc2)CC1,4.5,-1.6,-3.2,-3.8,27.0,/
CN1CCc2c(sc3c2C(=O)NC(c2cn(Cc4ccccc4)c4ccccc24)N3)C1 (centres undefined),12.8,-6.1,-5.6,-11.6,55.5*,60.6*
CCCCC1=CC2=CC(=O)C(C)(OC(=O)CC)C(=O)C2=CN1CCc1c[nH]c2ccccc12 (centres undefined),-11.4,0.7,3.5,-0.3,37.9,/
CC(=O)c1c(C)[nH]c(C(=O)Nc2nc(-c3ccc(-c4ccccc4)cc3)cs2)c1C,-39.0,-34.0,14.0,-24.3,8.4,/
CCCCCNc1nc(N2CCCC2)c2c(c1C#N)CCN(C)C2,5.6,-0.6,3.6,0.7,54.6*,56.8*
Cc1cccc(S(=O)(=O)Nc2cccc3c2C(=O)c2ccccc2-3)c1,-2.4,-7.0,-0.7,-12.5,13.7,/
Cn1c(NC(=O)C[n+]2cc(-c3ccc(Cl)c(Cl)c3)n3c2CCC3)cc(=O)n(C)c1=O,5.8,-0.9,0.7,1.5,60.3*,51.1*
COc1ccc(/C=C/C=N/NC(=O)COc2ccc(OC)cc2)cc1,-2.5,7.9,-2.0,9.0,-0.5,/
CCCCn1c(CCc2ccccc2)nc2cc3[nH]c(=O)c(C(C)C)nc3cc21,-0.6,-2.4,3.9,-6.0,43.5*,38.4
CCCN(CC(=O)Nc1ccccc1OC)C(=O)CCC(=O)c1ccc(OCC)cc1,0.1,-4.0,/,-3.4,14.6,/
CC(C)(C)c1nnc(NS(=O)(=O)c2cc(Cl)ccc2Cl)s1,-3.7,-8.1,-2.2,-3.3,-5.1,/
Cn1cnnc1SCCCN1C(=O)c2cccc3cccc(c23)C1=O,7.0,-0.4,3.3,-5.2,2.6,/
S=C(Nc1ccc(N2CCOCC2)cc1)Nc1ccc2nc(-c3ccco3)c(-c3ccco3)nc2c1,50.5*,-2.6,17.7,4.5,45.6*,21.7
C#CCOCCOCCOCCNc1nc(N2CCN(C(=O)[C@H]([C@@H](C)CC)n3cc([C@@H](N)CO)nn3)CC2)nc(N2CCN(C(=O)[C@H](Cc3cc4ccccc4[nH]3)n3cc([C@@H](N)C(C)CC)nn3)CC2)n1 (some centres undefined),-3.2,-4.5,-0.8,2.0,48.3*,49.2*
COc1ccc(NCc2nnc(SCc3ccc(Cl)cc3)n2-c2ccccc2)cc1,3.3,4.1,0.8,3.4,51.8*,49.0*
C#CCOCCOCCOCCNc1nc(N2CCN(C(=O)[C@H]([C@@H](C)CC)n3cc([C@@H](N)Cc4ccc(O)cc4)nn3)CC2)nc(N2CCN(C(=O)[C@H](Cc3cc4ccccc4[nH]3)n3cc([C@@H](N)C(C)CC)nn3)CC2)n1 (some centres undefined),1.9,0.3,-3.8,5.4,53.4*,48.1*
COc1ccc(OC)c(CCNC(=O)c2ccc3c(=O)[nH]c4c(C(=O)NC(C)C)sc(=S)n4c3c2)c1,24.3,-1.2,15.1,9.0,26.9,/
OCC1CCCCN1CCNCc1cn[nH]c1-c1cccc2ccccc12 (centres undefined),2.5,1.8,0.3,0.7,43.8*,42.7
COc1ccccc1C(=O)NCCC(=O)NCC(c1ccco1)N1CCCC1 (centres undefined),-0.4,-0.1,/,-3.3,13.0,/
Cc1ccc(-n2[nH]c(C)c(C=Nc3ccc4[nH]c(=O)[nH]c4c3)c2=O)cc1C,17.6,-6.0,13.3,-9.5,57.3*,37.0
CC(C)(C)OC(=O)N1CCC(c2cc(=O)n3[nH]c(-c4ccc(Cl)cc4)cc3n2)CC1,-8.0,1.0,-1.0,-0.2,0.5,/
COc1cc2cc3c(N)c(C(=O)NCc4ccco4)sc3nc2cc1OC,46.7*,-4.1,17.3,0.8,45.7*,56.6*
Cc1ccc(-c2cc(C(=O)OCC(=O)N(C)c3c(N)n(Cc4ccccc4)c(=O)[nH]c3=O)c3ccccc3n2)o1,-1.8,-4.6,-0.4,-7.2,-15.3,/
COc1ccc(CCNC(=O)c2ccc(S(=O)(=O)N3CCCCC3)cc2)cc1,-0.8,3.5,/,2.5,16.4,/
SMILES,PME-1 primary,LYPLA1 inh,Fam108B inh,LYPLA2 inh,PREPL inh,PREPL confirm
COc1ccc(Nc2nccc(N(C)C)c2C#N)cc1,-4.5,-0.7,-1.6,4.8,0.6,/
CCN=C1SC(C(=O)Nc2cccc(C)c2)CC(=O)N1CC (centres undefined),-10.4,-4.5,-2.6,6.8,10.7,/
COc1ccc(C(=O)NC(=S)Nc2ccc3oc(=O)ccc3c2)cc1[N+](=O)[O-],-0.1,1.7,-12.2,15.9,47.5*,3.4
CN(C)c1ccc(NC(=O)Cn2cc3c(n2)CCCC3)cc1,0.4,0.2,-0.8,-4.0,69.2*,68.9*
CCCCN1C(=N)N([C@@H](CN2CCC[C@H]2CN2C(N)=NC[C@@H]2Cc2ccccc2)C(C)C)C[C@H]1Cc1ccccc1,/,/,/,/,64.7*,59.1*
CCN1CCN(c2cc(C)c3cc(NC(=O)CCC(=O)N4CCN(c5ccccc5)CC4)ccc3n2)CC1,0.2,1.0,-3.8,1.1,48.9*,46.9*
Oc1ccc(-c2nc(-c3ccc(F)cc3)c(-c3ccncc3)[nH]2)cc1,-3.0,2.8,4.5,1.9,6.1,/
CCOc1ccc(C2C3=C(Nc4nc(N)[nH]c(=O)c42)c2ccccc2C3=O)cc1 (centres undefined),4.1,-2.3,6.5,-5.0,15.9,/
COc1cc(C(C)=O)ccc1OCC(=O)Nc1ccc2nc(C)sc2c1,-11.0,0.6,/,6.4,-2.3,/
O=C1Nc2ccccc2S/C1=C/Nc1cccc(Cl)c1,7.3,-3.5,0.7,2.9,44.8*,33.2
COc1ccc2nc3cc(Cl)ccc3c(Nc3cc(CN4CCCC4)c(O)c(CN4CCCC4)c3)c2n1,7.5,-3.3,2.0,6.8,63.9*,53.8*
Cc1ccc2nc(SCC(=O)Nc3cccc(S(=O)(=O)NC4=NCCCCC4)c3)[nH]c2c1,-4.3,0.0,3.1,2.6,-3.7,/
O=C(C1=C[C@@H](c2ccccc2)C[C@@H](OCCCCO)O1)N1CCN(Cc2ccc3c(c2)OCO3)CC1,8.9,5.0,-0.9,2.2,57.4*,42.8
CN1c2ccsc2/C(=N/Nc2ccc(F)cc2)CS1(=O)=O,12.8,-1.1,3.4,4.3,57.2*,34.2
O=C(N/N=C/c1cc([N+](=O)[O-])ccc1O)c1c[nH]c2ccccc12,12.6,-4.8,9.7,-9.5,14.7,/
CC(C)(C)CN1CCC(Oc2cccc(C(=O)N3CCNC(=O)C3(C)C)c2)CC1,-5.3,-3.9,-1.9,2.5,12.5,/
Cc1ccc(S(=O)(=O)N2CCC[C@H]2C(=O)NCc2ccccc2Cl)cc1,/,/,/,/,5.1,/
COc1ccc(OCC(O)CNC(=O)Nc2cccc3ccccc23)cc1 (centres undefined),3.8,2.3,-0.7,1.2,13.2,/
